According to ChEMBL document CHEMBL2218924, “A broad activity screen in support of a chemogenomic map for kinase signalling research and drug discovery” (Biochem J, 2013):

How the values were obtained:
[1] = biological target: BDNF/NT-3 growth factors receptor (Homo sapiens) (UniProt Q16620); conditions: at 10 µM
[2] = biological target: T1, Tyrosine-protein kinase TXK (Homo sapiens) (UniProt P42681); conditions: at 1 µM
T1 sequence (whole entry): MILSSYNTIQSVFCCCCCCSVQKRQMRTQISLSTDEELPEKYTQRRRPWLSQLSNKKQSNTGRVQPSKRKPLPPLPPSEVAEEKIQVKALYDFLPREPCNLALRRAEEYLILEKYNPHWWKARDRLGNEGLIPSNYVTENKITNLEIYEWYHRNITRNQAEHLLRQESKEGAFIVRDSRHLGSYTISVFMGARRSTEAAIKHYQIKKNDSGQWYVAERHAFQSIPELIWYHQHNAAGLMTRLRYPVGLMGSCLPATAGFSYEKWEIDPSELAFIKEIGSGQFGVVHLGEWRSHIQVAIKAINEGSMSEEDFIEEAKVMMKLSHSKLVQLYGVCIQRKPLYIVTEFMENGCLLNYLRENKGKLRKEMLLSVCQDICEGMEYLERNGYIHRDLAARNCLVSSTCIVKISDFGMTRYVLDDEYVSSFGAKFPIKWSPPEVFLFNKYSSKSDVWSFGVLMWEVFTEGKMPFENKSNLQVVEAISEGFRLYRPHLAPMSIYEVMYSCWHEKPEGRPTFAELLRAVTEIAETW

[3] = biological target: T1, Tyrosine-protein kinase TXK (Homo sapiens); conditions: at 10 µM
[4] = biological target: T2, Serine/threonine-protein kinase ULK2 (Homo sapiens) (UniProt Q8IYT8); conditions: at 1 µM
T2 sequence (whole entry): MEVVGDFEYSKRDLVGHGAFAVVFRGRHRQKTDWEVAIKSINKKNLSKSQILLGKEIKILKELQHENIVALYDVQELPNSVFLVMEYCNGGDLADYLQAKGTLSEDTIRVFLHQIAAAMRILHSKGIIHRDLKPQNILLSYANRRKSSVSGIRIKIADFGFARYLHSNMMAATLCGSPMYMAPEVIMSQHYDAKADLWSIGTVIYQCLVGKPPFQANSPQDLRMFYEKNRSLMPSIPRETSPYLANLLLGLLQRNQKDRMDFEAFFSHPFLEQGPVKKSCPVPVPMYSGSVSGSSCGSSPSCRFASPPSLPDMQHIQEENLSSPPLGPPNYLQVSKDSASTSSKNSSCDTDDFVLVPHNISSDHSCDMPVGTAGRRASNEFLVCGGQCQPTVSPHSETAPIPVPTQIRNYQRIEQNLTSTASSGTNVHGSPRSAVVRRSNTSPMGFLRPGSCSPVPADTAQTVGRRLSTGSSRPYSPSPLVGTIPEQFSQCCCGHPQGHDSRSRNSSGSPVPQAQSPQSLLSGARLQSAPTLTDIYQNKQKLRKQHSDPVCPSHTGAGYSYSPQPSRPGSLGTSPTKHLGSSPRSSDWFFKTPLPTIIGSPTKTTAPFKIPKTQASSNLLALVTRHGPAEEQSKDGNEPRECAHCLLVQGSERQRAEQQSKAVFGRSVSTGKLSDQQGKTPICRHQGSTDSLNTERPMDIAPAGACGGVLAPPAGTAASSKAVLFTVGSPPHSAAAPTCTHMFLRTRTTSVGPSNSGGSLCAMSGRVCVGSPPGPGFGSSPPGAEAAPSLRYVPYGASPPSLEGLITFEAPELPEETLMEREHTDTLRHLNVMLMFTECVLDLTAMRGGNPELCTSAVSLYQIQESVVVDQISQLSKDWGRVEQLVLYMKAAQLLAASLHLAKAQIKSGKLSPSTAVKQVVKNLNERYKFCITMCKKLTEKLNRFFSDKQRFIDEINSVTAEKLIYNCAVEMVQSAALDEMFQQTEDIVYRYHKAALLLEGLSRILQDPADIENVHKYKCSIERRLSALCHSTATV

[5] = biological target: T2, Serine/threonine-protein kinase ULK2 (Homo sapiens); conditions: at 10 µM
[6] = biological target: T3, Serine/threonine-protein kinase ULK3 (Homo sapiens) (UniProt Q6PHR2); conditions: at 1 µM
T3 sequence (whole entry): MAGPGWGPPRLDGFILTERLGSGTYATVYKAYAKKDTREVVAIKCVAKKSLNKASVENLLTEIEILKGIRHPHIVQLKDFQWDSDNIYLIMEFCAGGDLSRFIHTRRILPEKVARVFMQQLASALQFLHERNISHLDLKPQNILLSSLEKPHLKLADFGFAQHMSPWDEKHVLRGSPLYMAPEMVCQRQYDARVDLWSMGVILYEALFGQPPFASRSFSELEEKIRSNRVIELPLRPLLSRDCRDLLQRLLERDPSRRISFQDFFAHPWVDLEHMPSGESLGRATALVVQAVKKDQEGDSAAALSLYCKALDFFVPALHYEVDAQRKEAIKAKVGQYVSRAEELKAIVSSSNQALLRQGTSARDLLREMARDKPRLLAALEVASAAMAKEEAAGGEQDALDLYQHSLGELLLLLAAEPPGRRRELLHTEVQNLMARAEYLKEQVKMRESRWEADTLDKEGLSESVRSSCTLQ

[7] = biological target: T3, Serine/threonine-protein kinase ULK3 (Homo sapiens); conditions: at 10 µM
[8] = biological target: Serine/threonine-protein kinase VRK2 (Homo sapiens) (UniProt Q86Y07); conditions: at 1 µM
Chain of Serine/threonine-protein kinase VRK2 (Homo sapiens) (Q86Y07 whole entry): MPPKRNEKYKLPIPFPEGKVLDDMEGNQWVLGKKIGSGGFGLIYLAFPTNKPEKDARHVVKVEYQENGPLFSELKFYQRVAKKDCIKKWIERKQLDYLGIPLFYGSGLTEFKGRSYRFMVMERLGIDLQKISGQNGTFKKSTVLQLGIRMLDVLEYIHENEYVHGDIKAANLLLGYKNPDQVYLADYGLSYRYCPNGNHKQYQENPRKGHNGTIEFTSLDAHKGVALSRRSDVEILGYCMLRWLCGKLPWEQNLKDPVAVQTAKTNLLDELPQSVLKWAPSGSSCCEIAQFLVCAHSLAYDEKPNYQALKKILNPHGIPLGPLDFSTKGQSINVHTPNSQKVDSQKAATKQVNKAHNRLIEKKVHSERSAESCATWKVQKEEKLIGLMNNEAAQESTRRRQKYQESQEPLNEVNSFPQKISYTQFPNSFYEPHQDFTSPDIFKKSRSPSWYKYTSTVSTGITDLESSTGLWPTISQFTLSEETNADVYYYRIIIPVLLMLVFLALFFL

[9] = biological target: Serine/threonine-protein kinase VRK2 (Homo sapiens) (UniProt Q86Y07); conditions: at 10 µM
[10] = biological target: Serine/threonine-protein kinase WNK2 (Homo sapiens) (UniProt Q9Y3S1); conditions: at 1 µM;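 further: residual WNK2 kinase activity expressed as percent of uninhibited control, assayed in MOPS buffer at pH 7.0 containing EDTA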
Chain of Serine/threonine-protein kinase WNK2 (Homo sapiens) (Q9Y3S1 whole entry): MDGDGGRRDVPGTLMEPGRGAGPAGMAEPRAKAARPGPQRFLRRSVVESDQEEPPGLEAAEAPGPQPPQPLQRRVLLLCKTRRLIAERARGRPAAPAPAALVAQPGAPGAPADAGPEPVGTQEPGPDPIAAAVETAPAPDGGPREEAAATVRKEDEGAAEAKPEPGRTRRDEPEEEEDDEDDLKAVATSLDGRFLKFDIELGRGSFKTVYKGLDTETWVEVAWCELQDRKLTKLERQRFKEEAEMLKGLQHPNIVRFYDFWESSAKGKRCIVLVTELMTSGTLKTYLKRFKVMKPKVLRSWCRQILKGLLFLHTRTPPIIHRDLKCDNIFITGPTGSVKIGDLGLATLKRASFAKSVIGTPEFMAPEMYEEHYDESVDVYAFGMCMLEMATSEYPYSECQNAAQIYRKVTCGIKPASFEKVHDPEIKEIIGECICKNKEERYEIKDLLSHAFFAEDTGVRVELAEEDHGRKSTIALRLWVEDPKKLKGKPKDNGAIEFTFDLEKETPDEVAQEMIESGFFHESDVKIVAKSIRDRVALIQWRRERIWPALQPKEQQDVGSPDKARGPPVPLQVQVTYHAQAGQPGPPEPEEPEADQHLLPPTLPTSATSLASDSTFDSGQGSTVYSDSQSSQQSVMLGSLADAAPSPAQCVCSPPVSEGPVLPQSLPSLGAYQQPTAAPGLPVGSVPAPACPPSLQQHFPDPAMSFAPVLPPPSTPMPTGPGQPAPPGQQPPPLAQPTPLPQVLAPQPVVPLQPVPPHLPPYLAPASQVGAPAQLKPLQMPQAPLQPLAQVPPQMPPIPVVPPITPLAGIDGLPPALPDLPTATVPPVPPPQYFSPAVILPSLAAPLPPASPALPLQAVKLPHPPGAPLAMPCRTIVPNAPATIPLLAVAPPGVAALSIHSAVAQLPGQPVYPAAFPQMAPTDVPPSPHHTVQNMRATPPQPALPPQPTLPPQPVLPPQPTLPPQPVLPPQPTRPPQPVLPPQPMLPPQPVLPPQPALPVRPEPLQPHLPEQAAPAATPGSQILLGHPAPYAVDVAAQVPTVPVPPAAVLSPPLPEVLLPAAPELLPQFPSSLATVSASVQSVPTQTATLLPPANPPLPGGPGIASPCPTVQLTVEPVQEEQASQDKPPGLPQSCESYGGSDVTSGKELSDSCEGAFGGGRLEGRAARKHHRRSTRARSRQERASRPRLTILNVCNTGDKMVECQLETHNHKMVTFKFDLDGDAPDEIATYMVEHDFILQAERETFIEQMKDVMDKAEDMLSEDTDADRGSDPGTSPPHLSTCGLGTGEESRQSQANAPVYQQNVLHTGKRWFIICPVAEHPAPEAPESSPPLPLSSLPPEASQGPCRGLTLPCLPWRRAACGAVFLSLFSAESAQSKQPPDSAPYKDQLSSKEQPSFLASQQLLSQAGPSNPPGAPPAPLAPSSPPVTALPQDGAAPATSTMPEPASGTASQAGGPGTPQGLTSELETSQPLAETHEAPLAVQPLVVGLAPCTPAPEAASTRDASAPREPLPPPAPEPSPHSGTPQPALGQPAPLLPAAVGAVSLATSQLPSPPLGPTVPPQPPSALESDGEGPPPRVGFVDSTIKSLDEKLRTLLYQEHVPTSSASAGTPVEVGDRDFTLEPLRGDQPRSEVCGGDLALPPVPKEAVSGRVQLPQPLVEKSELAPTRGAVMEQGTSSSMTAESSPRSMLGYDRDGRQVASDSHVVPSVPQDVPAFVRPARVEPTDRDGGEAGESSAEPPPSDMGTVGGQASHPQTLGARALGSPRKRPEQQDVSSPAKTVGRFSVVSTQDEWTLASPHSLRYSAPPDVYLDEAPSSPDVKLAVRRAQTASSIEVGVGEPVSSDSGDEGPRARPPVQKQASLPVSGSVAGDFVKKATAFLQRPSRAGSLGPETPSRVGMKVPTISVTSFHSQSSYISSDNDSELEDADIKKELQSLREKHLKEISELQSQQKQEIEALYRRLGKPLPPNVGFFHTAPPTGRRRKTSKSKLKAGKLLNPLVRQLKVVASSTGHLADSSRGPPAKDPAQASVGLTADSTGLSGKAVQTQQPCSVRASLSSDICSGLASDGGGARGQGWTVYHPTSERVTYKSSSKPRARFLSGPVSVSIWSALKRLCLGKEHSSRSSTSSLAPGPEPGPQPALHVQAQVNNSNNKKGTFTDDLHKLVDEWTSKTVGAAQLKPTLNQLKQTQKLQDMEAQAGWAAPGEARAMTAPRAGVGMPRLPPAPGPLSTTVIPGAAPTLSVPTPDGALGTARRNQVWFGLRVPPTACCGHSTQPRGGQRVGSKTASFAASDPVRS

Chain of BDNF/NT-3 growth factors receptor (Homo sapiens) (Q16620 32-822 limits assumed): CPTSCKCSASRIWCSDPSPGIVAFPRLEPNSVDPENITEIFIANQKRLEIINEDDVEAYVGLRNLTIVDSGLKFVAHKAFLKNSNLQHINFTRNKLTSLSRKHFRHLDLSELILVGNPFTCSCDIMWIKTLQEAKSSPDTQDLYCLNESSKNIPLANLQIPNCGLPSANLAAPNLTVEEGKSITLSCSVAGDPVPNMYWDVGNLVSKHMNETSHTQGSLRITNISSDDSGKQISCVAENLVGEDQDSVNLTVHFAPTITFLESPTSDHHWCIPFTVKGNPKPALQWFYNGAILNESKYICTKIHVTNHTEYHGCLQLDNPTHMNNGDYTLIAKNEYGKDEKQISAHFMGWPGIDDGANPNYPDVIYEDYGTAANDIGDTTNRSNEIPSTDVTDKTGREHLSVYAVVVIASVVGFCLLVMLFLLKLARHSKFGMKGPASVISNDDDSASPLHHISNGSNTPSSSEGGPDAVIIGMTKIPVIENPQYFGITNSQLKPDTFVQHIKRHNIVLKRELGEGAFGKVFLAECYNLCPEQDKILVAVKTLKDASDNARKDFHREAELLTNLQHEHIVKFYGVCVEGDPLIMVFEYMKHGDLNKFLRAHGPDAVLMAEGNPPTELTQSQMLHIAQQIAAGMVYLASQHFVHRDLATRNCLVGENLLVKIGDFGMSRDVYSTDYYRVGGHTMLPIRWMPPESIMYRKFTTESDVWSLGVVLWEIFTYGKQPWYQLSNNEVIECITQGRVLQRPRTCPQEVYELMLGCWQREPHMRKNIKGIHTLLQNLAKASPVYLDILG

CC(C)n1cnc2c(NCc3ccccc3)nc(NCCCO)nc21
residual activity [1]: 98% | residual activity [2]: 75% | residual activity [3]: 74% | residual activity [4]: 106% | residual activity [5]: 101% | residual activity [6]: 95% | residual activity [7]: 90% | residual activity [8]: 95% (inactive) | residual activity [9]: 69% | residual activity [10]: 98% (inactive)

Oc1ccc(-c2nc(-c3ccc(F)cc3)c(-c3ccncc3)[nH]2)cc1
residual activity [1]: 61% | residual activity [2]: 78% | residual activity [3]: 43% | residual activity [4]: 112% | residual activity [5]: 104% | residual activity [6]: 102% | residual activity [7]: 95% | residual activity [8]: 117% (inactive) | residual activity [9]: 86% | residual activity [10]: 118% (inactive)

O=C1NC(=O)/C(=C\c2ccc3nccnc3c2)S1
residual activity [1]: 94% | residual activity [2]: 100% | residual activity [3]: 93% | residual activity [4]: 104% | residual activity [5]: 82% | residual activity [6]: 99% | residual activity [7]: 63% | residual activity [8]: 93% (inactive) | residual activity [9]: 92% | residual activity [10]: 82% (inactive)

N#C/C(=C(\N)Sc1ccc(N)cc1)c1ccccc1C(F)(F)F
residual activity [1]: 72% | residual activity [2]: 74% | residual activity [3]: 86% | residual activity [4]: 119% | residual activity [5]: 107% | residual activity [6]: 95% | residual activity [7]: 94% | residual activity [8]: 101% (inactive) | residual activity [9]: 95% | residual activity [10]: 101% (inactive)

O=C1Nc2ccc(Br)cc2/C1=C\c1cc2c([nH]1)CCCC2
residual activity [1]: 44% | residual activity [2]: 107% | residual activity [3]: 76% | residual activity [6]: 52% | residual activity [7]: 55% | residual activity [10]: 110% (inactive)

CN(C)c1ccc(/C=C2\C(=O)Nc3ccccc32)cc1
residual activity [1]: 5% | residual activity [2]: 108% | residual activity [3]: 69% | residual activity [4]: 107% | residual activity [5]: 70% | residual activity [6]: 100% | residual activity [7]: 49% | residual activity [8]: 113% (inactive) | residual activity [9]: 87% | residual activity [10]: 110% (inactive)

O=[N+]([O-])c1ccc(-c2nc(-c3ccc(F)cc3)c(-c3ccncc3)[nH]2)cc1
residual activity [1]: 107% | residual activity [2]: 61% | residual activity [3]: 66% | residual activity [4]: 112% | residual activity [5]: 106% | residual activity [6]: 103% | residual activity [7]: 103% | residual activity [9]: 93% | residual activity [10]: 102% (inactive)

Cc1cccc(-c2[nH]c(C(C)(C)C)nc2-c2ccc3c(c2)OCO3)n1
residual activity [3]: 98% | residual activity [5]: 94% | residual activity [6]: 104% | residual activity [7]: 96% | residual activity [8]: 105% (inactive) | residual activity [9]: 71% | residual activity [10]: 106% (inactive)

CC#CC(=O)Nc1cc2c(Nc3ccc(F)c(Cl)c3)ncnc2cn1
residual activity [1]: 103% | residual activity [2]: 52% | residual activity [3]: 14% | residual activity [4]: 99% | residual activity [5]: 97% | residual activity [6]: 116% | residual activity [7]: 97% | residual activity [8]: 97% (inactive) | residual activity [9]: 92% | residual activity [10]: 103% (inactive)

O=C1c2ccccc2-[n+]2ccc3c([nH]c4ccccc43)c21
residual activity [1]: 89% | residual activity [2]: 75% | residual activity [3]: 75% | residual activity [5]: 96% | residual activity [6]: 92% | residual activity [7]: 95% | residual activity [8]: 93% (inactive) | residual activity [9]: 92% | residual activity [10]: 95% (inactive)

N#Cc1cnc2cnc(NCc3cccnc3)cc2c1Nc1ccc(F)c(Cl)c1
residual activity [1]: 1% | residual activity [2]: 86% | residual activity [3]: 69% | residual activity [6]: 100% | residual activity [7]: 88% | residual activity [9]: 93%

O=C(O)c1ccc2c3c1cccc3c(=O)n1c3ccccc3nc21
residual activity [1]: 59% | residual activity [2]: 77% | residual activity [3]: 60% | residual activity [4]: 90% | residual activity [5]: 48% | residual activity [6]: 91% | residual activity [7]: 70% | residual activity [8]: 105% (inactive) | residual activity [9]: 89% | residual activity [10]: 113% (inactive)

N#CC(C#N)=C(N)/C(C#N)=C/c1ccc(O)cc1
residual activity [1]: 116% | residual activity [2]: 78% | residual activity [3]: 67% | residual activity [6]: 100% | residual activity [7]: 92% | residual activity [8]: 100% (inactive) | residual activity [9]: 94%

CCN(CC)C(=O)c1ccc(Nc2nc(OCC3CCCCC3)c3nc[nH]c3n2)cc1
residual activity [1]: 2% | residual activity [2]: 49% | residual activity [3]: 5% | residual activity [4]: 80% | residual activity [5]: 35% | residual activity [6]: 36% | residual activity [7]: 8% | residual activity [10]: 96% (inactive)

COc1cc2ncc(-c3ccccc3)nc2cc1OC
residual activity [1]: 37% | residual activity [2]: 96% | residual activity [3]: 73% | residual activity [7]: 86%

c1ccc2c(-c3ccncc3)c[nH]c2c1
residual activity [1]: 110% | residual activity [2]: 109% | residual activity [3]: 97% | residual activity [4]: 104% | residual activity [5]: 97% | residual activity [6]: 104% | residual activity [7]: 82% | residual activity [8]: 101% (inactive) | residual activity [9]: 88% | residual activity [10]: 107% (inactive)

CO[C@@H]1[C@H](N(C)C(=O)c2ccccc2)C[C@H]2O[C@]1(C)n1c3ccccc3c3c4c(c5c6ccccc6n2c5c31)C(=O)NC4
residual activity [1]: -12% | residual activity [2]: 82% | residual activity [3]: 69% | residual activity [5]: 76% | residual activity [6]: 17% | residual activity [7]: 5% | residual activity [8]: 99% (inactive) | residual activity [9]: 94% | residual activity [10]: 90% (inactive)

Ic1cccc(CSc2nnc(-c3ccncc3)o2)c1
residual activity [1]: 28% | residual activity [2]: 75% | residual activity [3]: 81% | residual activity [4]: 98% | residual activity [6]: 86% | residual activity [7]: 92% | residual activity [8]: 92% (inactive) | residual activity [9]: 79% | residual activity [10]: 87% (inactive)

Cn1nc2c3c(cccc31)C(=O)c1ccccc1-2
residual activity [1]: 66% | residual activity [2]: 82% | residual activity [3]: 61% | residual activity [5]: 104% | residual activity [6]: 89% | residual activity [7]: 84% | residual activity [8]: 92% (inactive) | residual activity [9]: 77% | residual activity [10]: 93% (inactive)
